The list is not random: actives were taken first. Their share in the collection is about 22%.
CYP2C19 act – cytochrome P450 2C19 (human) activation. P33261. recombinant CYP2C19, luciferin-H EGE luminescence; stronger effect = higher value; 0 = fully inhibited enzyme, 1 = untreated enzyme. activation factor at 5 µM. 96,000 tested, under 10 active. AID 1025;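 active means activation factor of at least 2 at 5 µM in the primary screen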
Target sequence (P33261 whole entry, looked up): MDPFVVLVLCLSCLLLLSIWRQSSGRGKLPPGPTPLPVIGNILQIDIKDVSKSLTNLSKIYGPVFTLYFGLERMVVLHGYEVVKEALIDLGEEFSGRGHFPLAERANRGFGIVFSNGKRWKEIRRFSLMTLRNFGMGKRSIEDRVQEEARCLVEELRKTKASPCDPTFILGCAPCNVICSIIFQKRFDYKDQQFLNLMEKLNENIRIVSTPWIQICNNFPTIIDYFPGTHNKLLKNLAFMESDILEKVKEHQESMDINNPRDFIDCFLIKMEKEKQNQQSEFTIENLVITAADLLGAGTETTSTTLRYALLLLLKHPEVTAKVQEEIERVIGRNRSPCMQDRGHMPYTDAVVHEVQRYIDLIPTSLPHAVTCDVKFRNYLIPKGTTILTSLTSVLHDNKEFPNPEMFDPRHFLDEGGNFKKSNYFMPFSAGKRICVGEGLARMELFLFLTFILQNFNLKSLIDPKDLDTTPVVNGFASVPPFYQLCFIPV
Measles CPE – protection of cells from measles virus; protection (pct of control), % at 4 µM; hit rate 1.5% among 140,000; AID 841; Measles virus-infected cells, CPE protection, absorbance; in the data active means protection mostly above about 24%, no sharp cut-off; inactive means mostly below about 26%
CYP2C9 activ – activators of human CYP2C9; activation factor at 5 µM; hit rate 1.4% among 96,000; P11712; recombinant CYP2C9, luciferin-H conversion, luminescence; stronger effect = higher value; factor 1 = untreated enzyme, 0 = blocked; AID 1024;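 active means activation factor of 2 or more for CYP2C9 at a 5 µM dose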
CYP2C19 inhib – inhibitors of human CYP2C19; inhibition, % at 5 µM; P33261; hit rate 21% among 96,000; CYP2C19 Supersomes, luciferin-H EGE luminescence, 30 min; AID 778;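 active means CYP2C19 inhibition above a set limit at 5 µM in the primary screen, cut at about 50% in these data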
CYP2C9 inhib – human CYP2C9 inhibition. P11712. inhibition, % at 5 µM. CYP2C9 Supersomes, luciferin-H conversion, luminescence. hit rate 20% among 96,000;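 active means blocking of liver enzyme CYP2C9 beyond about 50% at 5 µM, limit read from the data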
Numbers stand for hits; – = inactive; · = no result given.

SMILES	CYP2C19 act	Measles CPE	CYP2C9 activ	CYP2C19 inhib	CYP2C9 inhib
CCOC(=O)N1CCN(C(=O)c2sc3nc(-c4ccc(F)cc4)cn3c2C)CC1	–	–	–	63.9	68.7
CCOc1ccccc1C1C(C#N)=C(N)Oc2cc(N)ccc21 (centres undefined)	–	–	–	76	70
COc1ccc(/C(C)=N/NC(=O)c2ccc(CSc3cccc4cccnc34)cc2)cc1OC	–	70	–	–	–
COc1ccccc1NC(=O)N1CCc2[nH]c3ccc(Cl)cc3c2C1	–	–	–	–	–
O=C(O)CCn1c(C2CCCCC2)nc2ccccc21	–	–	–	–	–
CCOC(=O)N1CCN(c2ccc(C(F)(F)F)cn2)CC1	·	–	·	·	·
CC(=O)NCCOc1cccc2ccccc12	–	–	–	55.7	–
Cc1ccc2cc(CNC(C)C)c(=O)[nH]c2c1	–	–	–	–	–
CCCC1=C(C(=O)OCC)C(c2ccc(N(C)C)cc2)n2ncnc2N1 (centres undefined)	–	–	–	–	–
Cc1ccsc1C(=O)NNC(=O)C1CC=CCC1C(=O)O (centres undefined)	·	–	·	·	·
CCCc1cc(=O)oc2cc(C)cc(O)c12	–	–	–	–	–
Cc1cc(Cl)ccc1NC(=S)NCc1cccs1	–	–	–	97	63
O=C(Nn1c(-c2ccc(F)cc2)nc2ccccc2c1=O)C1CCCCC1	–	–	–	–	64
N#Cc1sc2nc3c(cc2c1N)CCCC3	·	–	·	·	·
COC(=O)Cn1ncc2c(C)n(Cc3ccccc3)c(C)c2c1=O	–	–	–	84.5	–
COCCN(CCOC)c1nc(S(=O)(=O)c2ccc(C)cc2)c(Cl)s1	–	28	–	81	56
CCC1CCCCN1CCCNC(=O)COc1cc(=O)n(C)c2ccccc12 (centres undefined)	–	–	–	–	–
Cc1sc2ncnc(NCc3ccco3)c2c1C	–	–	–	78	61
CN(C)CCNC(=O)Cn1nc(-c2ccc(Cl)cc2)ccc1=O	–	–	–	–	–
CCOC(=O)c1sc(NC(=O)CCCn2nc([N+](=O)[O-])c(Cl)c2C)c(C(=O)OCC)c1C	·	–	·	·	·
COC(C(=O)Nc1ccccc1F)c1ccccc1 (centres undefined)	–	–	–	66	–
Cc1cccn2c(=O)c3cc(C#N)c(=NC(=O)c4ccncc4)n(CCCOC(C)C)c3nc12	–	–	–	93.7	87.2
C=CCN(C(=O)c1cccc(S(=O)(=O)N2CCN(C)CC2)c1)c1nc(-c2ccccc2)cs1	–	–	–	79.4	76.7
CCOC(=O)CN1NC2(CCC(C)CC2)NC1=S (centres undefined)	–	–	–	61.4	–
COC(=O)c1ccc(/C=N/OCC(=O)NC2CCCC(C)C2C)cc1 (centres undefined)	–	–	–	–	–
SMILES	CYP2C19 act	Measles CPE	CYP2C9 activ	CYP2C19 inhib	CYP2C9 inhib
CC1(C)Cc2c(C#N)c(N3CCOCC3)nc(Cc3ccccc3)c2CO1	–	–	–	93	77
Cc1ncc([N+](=O)[O-])n1CCOC(=O)Nc1ccc(Cl)c(Cl)c1	–	–	–	–	–
O=S(=O)(Nc1nc2ccccc2nc1Cl)c1ccc(Cl)cc1	·	–	·	·	·
Cn1cc(Cl)nc1C(O)c1ccccc1 (centres undefined)	·	–	·	·	·
Fc1ccccc1N1CCN(C(c2cccs2)c2nnnn2CCc2ccccc2)CC1 (centres undefined)	–	–	–	69.6	57.3
COc1ccc(OC)c(S(=O)(=O)Nc2cnc3ccccc3c2)c1	–	–	–	73	–
COc1ccc(C2C(C#N)=C(N)Oc3cc(C)n(CCN4CCOCC4)c(=O)c32)cc1OC (centres undefined)	–	–	–	–	–
Cc1nc(N2CCOCC2)c(C#N)c2c1COC(C)(C)C2	·	–	·	·	·
COc1ccc(C)cc1N(CC(=O)NC1CCCC1)C(=O)CCC(=O)Nc1cc(C)on1	–	–	–	–	–
O=C(NC1CCCC1)C(c1ccc(F)cc1)N(Cc1ccccc1Cl)C(=O)CCl (centres undefined)	·	–	·	·	·
COC(=O)CCCCCNc1ccc(C(=O)OC)cc1N	–	30	–	84	–
COc1cc(NC(=O)c2cccs2)cc(OC)c1	–	–	–	–	–
CCCc1cc(C(=O)N/N=C/c2ccc(C)o2)c2ccccc2n1	–	–	–	–	64

Compound activity from PubChem BioAssay.
